FBW7 act = activators of human E3 ligase FBW7. normalized activity (activation), % at 26.1 µM. Q969H0. AID 1259310. 0.13% of 650,000 active. AlphaScreen FBW7–phospho-cyclin E peptide binding, activator screen; in the data active means normalized activity above about 1.9%;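 further: purified mutant Fbw7 with reduced substrate affinity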
Target sequence (Q969H0 whole entry, looked up): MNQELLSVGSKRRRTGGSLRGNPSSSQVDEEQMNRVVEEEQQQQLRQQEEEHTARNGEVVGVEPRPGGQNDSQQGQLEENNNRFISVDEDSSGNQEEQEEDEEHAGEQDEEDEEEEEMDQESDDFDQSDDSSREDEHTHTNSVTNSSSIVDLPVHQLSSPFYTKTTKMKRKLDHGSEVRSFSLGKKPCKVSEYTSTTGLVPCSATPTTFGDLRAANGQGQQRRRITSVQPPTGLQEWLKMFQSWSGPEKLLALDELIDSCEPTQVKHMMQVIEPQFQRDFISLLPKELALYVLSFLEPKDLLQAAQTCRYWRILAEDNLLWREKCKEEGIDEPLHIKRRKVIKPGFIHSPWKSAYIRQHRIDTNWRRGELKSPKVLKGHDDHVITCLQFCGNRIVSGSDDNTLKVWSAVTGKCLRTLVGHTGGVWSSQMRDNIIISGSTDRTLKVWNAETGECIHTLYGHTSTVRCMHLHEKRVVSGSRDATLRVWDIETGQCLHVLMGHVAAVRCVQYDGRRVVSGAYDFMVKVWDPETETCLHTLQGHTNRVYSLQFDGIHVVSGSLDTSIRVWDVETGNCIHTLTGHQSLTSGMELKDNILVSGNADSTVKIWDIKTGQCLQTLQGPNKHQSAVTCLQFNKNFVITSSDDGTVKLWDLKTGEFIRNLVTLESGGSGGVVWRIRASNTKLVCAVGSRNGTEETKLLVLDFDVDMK
GPR151 activ = human GPR151 activation. Q8TDV0. PathHunter beta-arrestin GPR151 cells, luminescence. activation, % at 11.2 µM. 1% of 650,000 active. AID 1508602; in the data active means activation above about 4.9%;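 further: 0% = median of compound wells and 100% = cells with positive control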
TEAD-YAP inh = TEAD-YAP interaction inhibition | HEK-TIYL cells, TEAD-Gal4/YAP UAS-luciferase luminescence | inhibition, % at 9.12 µM | 1.4% of 640,000 active | AID 1259422; in the data active means inhibition above about 32%;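 further: 0% = median of test compound wells and 100% = reference inhibitor wells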
MITF primary = inhibitors of human MITF; inhibition, % at 2.6 µM; 0.91% of 650,000 active; AlphaScreen MITF homodimerization, bead proximity signal; in the data active means inhibition above about 50%;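 further: 0% = vehicle wells with protein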
An asterisk follows results filed as active. Sampled rows, rich in hits. Any-hit rate of the full collection: about 3.5%.

SMILES	FBW7 act	GPR151 activ	TEAD-YAP inh	MITF primary
COc1ccc(/C=C/C(=O)c2ccc([N+](=O)[O-])cc2)cc1	0	-1	3	19
CCc1ccc(Nc2nnc(SCC(=O)N3CC(=O)Nc4ccccc43)s2)cc1	0	0	1	9
COc1ccc2[nH]c3c(c2c1)CCNC3=O	0	1	46*	-3
CCC(Br)C1=NS(=O)(=O)c2ccccc2N1 (stereo not given)	1	-1	6	11
CCN(CC)c1ccc(NC(=O)CNCCN2CCOCC2)c(C)c1	0	2	2	61*
CC(=O)N1CCc2c(sc(NC(=O)c3ccc(Br)cc3)c2C#N)C1	0	3	41*	-2
CCSc1nc(-c2ccccc2)c(NC(=O)c2ccco2)s1	1.9*	0	-10	11
COc1ccc(-c2[nH]c(-c3ccc4c(c3)OCO4)nc2-c2ccccc2)cc1	0	1	1	-3
Clc1ccc(Cc2nnc(-c3ccco3)o2)cc1	0	0	-28	9
COc1cc(/C=C2\N=C(c3cc(OC)c(OC)c(OC)c3)OC2=O)cc(I)c1OC(C)=O	0	1	12	-2
c1cncc(Nc2nc(NCc3nc4ccccc4[nH]3)c3[nH]cnc3n2)c1	3.0*	-2	0	-8
COCCn1c(C)cc(C(=O)CSc2nnc3ccccn23)c1C	0	-6	55*	-6
CCN1CCN(C(=O)c2ccc(N3CCC(NCC4CCOCC4)CC3)cc2)CC1	-1	-1	0	-7
CCOc1ccc(NC(C)C(=O)N/N=C/c2cc(Br)c(O)c(OC)c2)cc1 (stereo not given)	0	-1	-3	11
Cc1ccc(-c2nn3c(C)nnc3s2)cc1NC(=O)c1ccc(C#N)cc1F	1	-2	3	15
O=C(Nc1ccc2c(c1)CN(C(=O)C1CCOCC1)CC2)c1ccccc1Cl	0	1	34*	-2
CN1CCN(Cc2ccc(NC(=O)NCCCc3ccccc3)cc2)CC1	0	0	-7	-6
COc1ccc(S(=O)(=O)NCCNc2nc(C)cc(N(C)C)n2)c(OC)c1	0	-2	32*	9
CCOC(=O)C(C#N)=C(c1ccccc1)c1ccccc1	0	0	5	-8
Oc1cccc2ccc(Nc3ccc4cccc(O)c4n3)nc12	-1	-1	1	22
COc1cc(NC(=O)c2cccc(-n3cc(NC(=O)CCc4cccc(C)c4)cn3)c2)cc(OC)c1OC	0	1	26	4
COc1ccc(C(=O)N/C(=C\c2ccc(F)cc2)C(=O)Nc2ccc3ccccc3c2)cc1	0	2	9	9
COc1cccc(C2C=C(c3ccc(C)cc3)Nc3ncnn32)c1 (stereo not given)	0	2	54*	16
CCC1CN(CCNC(=O)C(c2cccnc2)N2CCCC2)Cc2cc(OC)ccc2O1 (stereo not given)	0	1	-4	-4
O=C(CCC(=O)c1ccccc1)NCCOc1ccccc1	0	4	0	7
SMILES	FBW7 act	GPR151 activ	TEAD-YAP inh	MITF primary
Cc1ccc(S(=O)(=O)c2c(O)cc(C)c(NS(=O)(=O)c3ccc(Br)cc3)c2C)cc1	0	-1	1	63*
CCCNC(=O)CN1C(=O)COc2ccccc21	0	-1	-17	9
COCCN1C(=O)c2ccccc2C(C(=O)Nc2cc(OC)ccc2OC)C1c1ccc(F)cc1 (stereo not given)	0	2	-3	4
Oc1ccc2oc(-c3ccccc3)nc2c1	0	-3	49*	7
Cc1sc(NC(=O)CCCC(=O)O)c(C(N)=O)c1-c1ccccc1	0	0	45*	1
COc1ccccc1N1CCN(C(=O)COc2ccc(Br)cc2C)CC1	0	2	49*	6
CCC(C)(C)c1ccc(OCCCC[n+]2cccc(C)c2)c(C(C)(C)CC)c1	0	2	85*	-22
C/C(=N\Nc1nc2ccccc2s1)c1ccc(O)cc1	0	-1	-59	12
Cc1ccc(N2C(=O)N(CC(=O)Nc3ccccc3OC(F)F)C(=O)C2C)cc1 (stereo not given)	0	1	-8	13
COc1cc(NS(=O)(=O)c2ccc3c(c2)oc(=O)n3C)cc(OC)c1OC	0	1	48*	-2
O=C(/C=C/c1ccc([N+](=O)[O-])cc1)N1CCCc2ccccc21	0	1	-7	28
Nc1ccc(Oc2ccc3c(c2)C(=O)N(Cc2cccnc2)C3=O)cc1	0	1	35*	10
O=C(NC1CCCCCC1)c1cccc(I)c1	0	0	-46	3
Cc1ccc2c(c1)-c1c(ssc1=S)C(C)(C)N2C(=O)c1ccncc1	-1	-2	55*	27
Cc1cc2c(cc1S(=O)(=O)C(C)CC(=O)Nc1ccc(Cl)cc1F)OCC(=O)N2 (stereo not given)	0	-1	-3	10
CCCc1nc(SCC(=O)Nc2cc(C)on2)[nH]c(=O)c1CC	0	0	0	12
Oc1c(CN2CCOCC2)cc(Cl)c2cccnc12	0	-1	50*	64*
CCN1CCN(CC(=O)Nc2ccc(Cl)cc2)C(=O)C1=O	1.9*	-2	7	19
COc1cc(OC)cc(C(=O)Nc2ccc(S(=O)(=O)Nc3nccc(C)n3)cc2)c1	2.0*	1	-13	14
COc1ccc(S(=O)(=O)N2CCc3ccccc3C2)cc1I	0	0	9	10
CCOC(=O)c1oc2ccccc2c1NC(=O)c1ccccc1OCC	0	0	53*	7
Cc1cc(Cl)c(S(=O)(=O)N2CCSCC2)cc1OCC(=O)NC1CCCCC1	1	-2	38*	11
CCOC(=O)c1ccc(OCC2c3cc(OC)c(OC)cc3CCN2C(=O)c2ccc([N+](=O)[O-])cc2)cc1 (stereo not given)	0	-1	-16	15
CCOC(=O)N1CCN(C(=O)c2cc(-c3ccncc3)nc3ccccc23)CC1	0	2	52*	1
COc1ccc(CCNc2nc(Nc3ccncc3)nc3nc[nH]c23)cc1	0	0	44*	2
SMILES	FBW7 act	GPR151 activ	TEAD-YAP inh	MITF primary
COc1cc(C(=O)Nc2sc3c(c2C#N)CCC3)cc(OC)c1OC	0	0	41*	4
CCOC(=O)N1CCc2c(sc(N)c2C(=O)Nc2ccccc2OCC)C1	0	-2	32*	-7
COc1ccc(OCCn2cc(C(=S)N3CCOCC3)c3ccccc32)cc1	0	1	32*	3
Cc1ccc(NC(=O)CSc2nnc(NC(=O)COc3ccc(Cl)cc3)s2)cc1	0	0	1	11
CC(C)n1cnc2c(NCc3nc4ccccc4[nH]3)nc(Nc3ccccc3)nc21	0	-1	64*	-5
CCCCC(=O)NC(c1ccccc1OC)c1cc([N+](=O)[O-])c2cccnc2c1O (stereo not given)	0	-1	28	51*

Compound activity from PubChem BioAssay.
